The structures appear in SMILES notation. Records with an inconclusive call do not appear. Activity calls are given as the source filed them. Calls follow the shape of the dose curve; as a rule, active = well fitted inhibition curve with a large enough effect; inconclusive = small, poorly fitted or top-dose-only effect; inactive = no such curve, though single readings can be large or run the other way.
Potency is read from the fitted curve at half-maximal effect.

For the experiment, the target named is Cytochrome P450 2C19 (Homo sapiens) (UniProt P33261). Description: qHTS Assay for Inhibitors and Substrates of Cytochrome P450 2C19 (AID 899). Also: nearly all actives have a fitted effect of over 60% in size. To be noted: recombinant CYP2C19, luciferin-H EGE luminescence; series mostly up to 11.4 µM. In a few lines: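 Luminescent read-out of luciferin formed from Luciferin-H EGE (10uM, equal to KM). Enzyme 5nM in 50mM KPO4; compound added, 10 min at 37C, then NADPH regenerating system for 60 min at 37C. Full inhibition defined by 57uM ketoconazole.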
Cytochrome P450 2C19 (Homo sapiens), sequence (P33261 whole entry, looked up): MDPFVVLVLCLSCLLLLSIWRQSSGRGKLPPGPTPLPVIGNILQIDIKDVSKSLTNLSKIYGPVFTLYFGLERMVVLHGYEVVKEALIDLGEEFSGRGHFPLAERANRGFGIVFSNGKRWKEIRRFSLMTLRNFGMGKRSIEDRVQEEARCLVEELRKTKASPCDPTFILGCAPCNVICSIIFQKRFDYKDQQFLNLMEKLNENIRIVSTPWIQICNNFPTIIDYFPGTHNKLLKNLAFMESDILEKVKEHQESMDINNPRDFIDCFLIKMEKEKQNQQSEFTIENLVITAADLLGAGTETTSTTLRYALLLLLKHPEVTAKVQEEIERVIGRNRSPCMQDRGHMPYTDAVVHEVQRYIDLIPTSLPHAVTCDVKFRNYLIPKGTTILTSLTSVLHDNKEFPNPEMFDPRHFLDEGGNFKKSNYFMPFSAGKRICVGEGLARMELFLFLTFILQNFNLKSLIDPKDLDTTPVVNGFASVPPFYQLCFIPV
On the technique in general: In qHTS, concentration-response curves come from the screen itself.
In the case of `COC(=O)[C@@]1(Cc2ccccc2)[C@H]2c3cc(C(=O)N4CCCC4)[nH]c3C[C@H]2CN1C(=O)c1ccccc1`, the Potency was 0.501 µM (active).
Turning to `C[C@H](CO)NC(=O)[C@H](C)[C@H]1C[C@]1(C)[C@H](NC(=O)OCc1ccccc1)c1ccccc1`, the Potency was 0.631 µM (active).
As for `COC(=O)[C@@]1(Cc2ccc(F)cc2)[C@H]2c3cc(C(=O)N4CCCC4)n(CCc4c[nH]c5ccc(OC)cc45)c3C[C@H]2CN1C(=O)c1ccccc1`, the Potency is 7.94 µM (active).
`CCC/C=C(\CCC)C(NS(C)(=O)=O)c1ccccc1` (centres undefined): the Potency was 7.94 µM (active).

The values are drawn from PubChem BioAssay (NCATS).
